Among the data in PubChem BioAssay (EPA / NIEHS) are outcome and AC50 values, retold here.

Inconclusive results are not listed. The source made the active and inactive calls. Rule for the calls: active = hit-call score of the fitted dose curve at least 0.9, where 1 is the maximum; inconclusive = response in the unintended direction; inactive = score below 0.9.

Test [1] in a line: TOX21_p53_BLA_p2_viability: Viability Assessment in the Tox21 HCT-116 p53 Agonism Beta-lactamase Assay, Phase 2 (AID 2283591).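 Note: compound exposure lasted 16 h at 37 °C; actives lower the ATP signal meaning cytotoxicity.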 The method in brief: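 HCT-116 p53-bla cells (4000/well) rested 5 h at 37C, then received compounds in DMSO (217-fold dilution) for 16 h at 37C, 5% CO2. After the CCF4 read, CellTiter-Glo was added; ATP luminescence was read after 30 min at room temperature.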

For test [2], the target named is Cellular tumor antigen p53 (Homo sapiens) (UniProt P04637). Put plainly: TOX21_p53_BLA_p2_ratio: Tox21 HCT-116 p53 Agonism Beta-lactamase Assay, Ratio, Phase 2 (AID 2283592). The method, boiled down: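 In this cell-based reporter format, HCT116 cells were dosed with chemicals delivered from DMSO by 217-fold dilution and incubated 16 h at 37C. Emission at 460 and 530 nm after 2 h CCF4-AM loading provided the ratio, fitted upward versus DMSO.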

Test [3] is described as follows: TOX21_p53_BLA_p3_viability: Viability Assessment in the Tox21 HCT-116 p53 Agonism Beta-lactamase Assay, Phase 3 (AID 2283593).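 Note: cells exposed to compound for 16 h before reading.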 The method, boiled down: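 HCT-116 cells (4000/well) rested 5 h at 37C, then got DMSO compounds by pin tool (217-fold dilution) for 16 h at 37C, 5% CO2. After the bla read, CellTiter-Glo was added and luminescence read at 30 min, room temperature.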

Test [4] addresses Cellular tumor antigen p53 (Homo sapiens) (UniProt P04637). The experiment in a line: TOX21_p53_BLA_p3_ratio: Tox21 HCT-116 p53 Agonism Beta-lactamase Assay, Ratio, Phase 3 (AID 2283596). The method in brief: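 HCT116 p53-bla cells (4000/well) given compound in DMSO (217-fold dilution) after 5 h, incubated 16 h at 37C. CCF4-AM substrate 2 h at room temperature; 460/530 nm emission ratio, gain fitted against DMSO.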

Test [5] can be described thus: TOX21_p53_BLA_p4_viability: Viability Assessment in the Tox21 HCT-116 p53 Agonism Beta-lactamase Assay, Phase 4 (AID 2283597).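 Note: hits lower the luminescence signal meaning cytotoxicity.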 The method, boiled down: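 We seeded HCT116 p53 reporter cells at 4000/well and waited 5 h. We then added compounds in DMSO at a 217-fold dilution and incubated for 16 h. Viability was read as CellTiter-Glo luminescence after 30 min at RT.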

Test [6] is described as follows: TOX21_p53_BLA_p5_viability: Viability Assessment in the Tox21 HCT-116 p53 Agonism Beta-lactamase Assay, Phase 5 (AID 2283600). The method in brief: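 Compounds, pinned from DMSO at 217-fold dilution, were left on the cells for 16 h. The viability endpoint was ATP content measured by CellTiter-Glo luminescence, where falling signal reflects cytotoxicity.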
Test [7] concerns the target Cellular tumor antigen p53 (Homo sapiens) (UniProt P04637). The experiment in a line: TOX21_p53_BLA_p5_ratio: Tox21 HCT-116 p53 Agonism Beta-lactamase Assay, Ratio, Phase 5 (AID 2283599). The method, boiled down:
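HCT-116 cells carrying a p53-inducible beta-lactamase reporter were seeded at 4000 cells/well and dosed after 5 h with compound in DMSO (217-fold dilution). After 16 h at 37C, CCF4-AM substrate was added for 2 h, and the 460/530 nm emission ratio was scored as gain-of-signal versus DMSO.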

Test [8] shares this target. The experiment in a line: TOX21_p53_BLA_p4_ratio: Tox21 HCT-116 p53 Agonism Beta-lactamase Assay, Ratio, Phase 4 (AID 2283601). The method in brief:
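HCT116 cells carrying an inducible beta-lactamase reporter were plated at 4000 cells/well, rested 5 h, then exposed to compounds in DMSO (217-fold dilution) for 16 h at 37C. CCF4-AM substrate was loaded 2 h at room temperature; 460/530 nm emission ratio scored gain-of-signal versus DMSO.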

Test [9] deals with Thyroid hormone receptor alpha (Rattus norvegicus) + Thyroid hormone receptor beta (Rattus norvegicus) (UniProt P18113+P63059). The experiment in a line: TOX21_TR_LUC_GH3_Antagonist_Followup: Tox21 GH3 Thyroid Hormone Receptor Antagonism Luciferase Follow-Up Assay (AID 2283942). The method in brief: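 Rat pituitary GH3 cells with a TRα/TRβ-driven luciferase reporter, 5 h attachment, then 15 concentrations (92 uM to 5nM final) plus 1.0 nM T3 agonist, 24 h at 37C/5% CO2. ONE-Glo luminescence; signal change fitted against DMSO baseline.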

Test [10] concerns the target THRA (gene 7067) (UniProt P10827). Put plainly: TOX21_TRA_COA_Antagonist_Followup_ratio: Tox21 Thyroid Hormone Receptor alpha Antagonism through Coactivator Recruitment Follow-Up Assay, Ratio (AID 2283953). The method, boiled down:
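520:495 nm emission ratio (excitation 340 nm) reports fluorescein-SRC-2 peptide recruitment to GST-TRα LBD by TR-FRET with Tb anti-GST antibody. Values were normalized to DMSO (0%) and T3 control wells (100%); loss of signal indicated antagonism.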

Test [11] in a line: TOX21_TRB_BLA_Antagonist_Followup_viability: Viability Assessment in the Tox21 Thyroid Hormone Receptor beta Antagonism Beta-lactamase (BLA) Follow-Up Assay (AID 2283961). The method, boiled down: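 Viability read as CellTiter-Glo ATP luminescence (loss of signal = cytotoxicity) in the same plates as the TRβ-bla readout. TRβ-LBD/GAL4 UAS-bla HEK293T cells were exposed to compounds, 11 concentrations in triplicate, for 18 h at 37C/5% CO2.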

Test [12] concerns the target THRB (gene 7068) (UniProt P10828). The experiment in a line: TOX21_TRB_COA_Antagonist_Followup_ratio: Tox21 Thyroid Hormone Receptor beta Antagonism through Coactivator Recruitment Follow-Up Assay, Ratio (AID 2283967). The method in brief: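 Cell-free TR-FRET coactivator recruitment with GST-tagged TRβ LBD (5.0 nM) and fluorescein-labeled SRC-2 peptide (200 nM) detected by terbium anti-GST antibody (2 nM). The 520:495 nm emission ratio was normalized to DMSO (0%) and T3 (100%).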

Test [13] in a line: TOX21_TR_RXR_BLA_Antagonist_Followup_viability: Viability Assessment in the Tox21 Thyroid Hormone Receptor beta Retinoid X Receptor alpha (RXRa) Antagonism Beta-lactamase (BLA) Follow-Up Assay (AID 2283979). The method, boiled down: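 RXRa-UAS-bla HEK293T cells seeded 2,500/well in phenol red-free DMEM with 2% charcoal-stripped FBS, attached 5 h, then exposed to compounds at 11 concentrations in triplicate for 16 h at 37C/5% CO2. Viability read by CellTiter-Glo ATP luminescence; bidirectional fit versus DMSO.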

Cellular tumor antigen p53 (Homo sapiens), sequence (P04637 whole entry, looked up): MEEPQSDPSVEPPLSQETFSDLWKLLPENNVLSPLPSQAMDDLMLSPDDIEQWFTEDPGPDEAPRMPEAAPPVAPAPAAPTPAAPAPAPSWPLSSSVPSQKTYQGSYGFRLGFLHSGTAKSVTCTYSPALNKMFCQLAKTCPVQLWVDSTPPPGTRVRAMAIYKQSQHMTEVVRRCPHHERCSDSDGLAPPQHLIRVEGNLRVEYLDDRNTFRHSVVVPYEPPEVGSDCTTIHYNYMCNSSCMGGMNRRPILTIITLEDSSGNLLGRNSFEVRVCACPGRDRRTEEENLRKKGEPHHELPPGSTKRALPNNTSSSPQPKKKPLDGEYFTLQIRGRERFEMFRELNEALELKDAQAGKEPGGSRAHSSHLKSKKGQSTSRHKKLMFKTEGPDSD
THRA (gene 7067), sequence (P10827 whole entry, looked up, the tested form may be a part): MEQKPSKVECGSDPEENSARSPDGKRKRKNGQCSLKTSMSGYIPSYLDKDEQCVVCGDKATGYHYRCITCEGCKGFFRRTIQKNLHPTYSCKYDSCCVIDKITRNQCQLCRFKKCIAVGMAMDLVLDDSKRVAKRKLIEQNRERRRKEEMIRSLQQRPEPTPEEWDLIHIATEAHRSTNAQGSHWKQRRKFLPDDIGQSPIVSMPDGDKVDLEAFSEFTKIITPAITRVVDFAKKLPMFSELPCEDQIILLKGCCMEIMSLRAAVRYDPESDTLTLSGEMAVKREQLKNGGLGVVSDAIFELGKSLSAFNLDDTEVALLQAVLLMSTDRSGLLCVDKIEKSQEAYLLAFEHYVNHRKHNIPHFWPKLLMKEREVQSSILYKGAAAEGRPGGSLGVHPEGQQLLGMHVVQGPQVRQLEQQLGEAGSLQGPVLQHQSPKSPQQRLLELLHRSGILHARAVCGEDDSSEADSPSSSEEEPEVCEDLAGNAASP
THRB (gene 7068), sequence (P10828 whole entry, looked up, the tested form may be a part): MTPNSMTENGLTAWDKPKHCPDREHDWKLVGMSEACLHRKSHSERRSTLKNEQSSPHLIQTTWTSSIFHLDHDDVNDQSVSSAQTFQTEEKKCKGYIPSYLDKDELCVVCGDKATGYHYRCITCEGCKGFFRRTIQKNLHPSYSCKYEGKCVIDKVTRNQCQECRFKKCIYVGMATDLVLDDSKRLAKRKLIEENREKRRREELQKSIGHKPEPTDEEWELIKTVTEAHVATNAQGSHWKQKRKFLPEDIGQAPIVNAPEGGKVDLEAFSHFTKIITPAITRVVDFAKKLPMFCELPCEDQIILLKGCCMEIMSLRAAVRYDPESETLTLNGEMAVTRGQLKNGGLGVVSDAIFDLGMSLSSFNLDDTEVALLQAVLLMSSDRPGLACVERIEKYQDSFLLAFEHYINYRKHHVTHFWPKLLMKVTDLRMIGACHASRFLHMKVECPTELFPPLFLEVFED

For the molecule `CC(C[N+](C)(C)C)OC(N)=O` (centres undefined), the outcome in [1], in [2], in [3], in test [4], in test [5] and in [6] was inactive.
For the molecule `COc1cccc(O)c1O`, the call in test [1], in [2], in [3], in test [4], in [5] and in test [7] was inactive. Besides, the result in test [8] was inactive.
For the molecule `O=C(CO)[C@@H](O)[C@H](O)[C@@H](O)C(=O)O`, the call in test [1], in test [2], in test [3], in test [4], in test [5] and in [7] was inactive. Further, in test [8], the outcome was inactive.
A word on the AC50: it is the midpoint of the concentration-response curve, whichever way the signal moves. Regarding `CC1(C)N=C(N)N=C(N)N1c1ccc(Cl)cc1`, the AC50 in [1] is 6.72 µM (active); in test [2] it was 28.2 µM (active); in [3], 13.9 µM (active); in test [5], 6.46 µM (active); in test [11] it was 32.1 µM (active). Also, the outcome in [4], in test [7], in test [8], in test [9], in test [10] and in test [12] was inactive. The call in test [13] was inactive.
`CC(C)N=C(N)/N=C(\N)Nc1ccc(Cl)cc1`: the result in test [1], in test [2], in test [3], in [4], in test [5] and in test [7] was inactive. Also, the outcome in [8], in test [9], in test [10], in test [11], in test [12] and in test [13] was inactive.
